Laboratory results taken from PubChem BioAssay (NCI).
The panel holds about 83,000 compounds, 20% with a hit somewhere; the sample as a whole holds those more often.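 48-hour exposure, single concentration, 96-well plates; percent growth endpoint where 0 means no net growth. Active: below 10.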 Unmarked numbers belong to inactive results. Calls of active or inactive are those of the source.

What follows are compounds tested on MDA-MB-468 breast (assay: NCI-60 one-dose screen, 48 h (100 = growth as untreated, 0 = no growth, -100 = all killed)). Settings: 10 µM unless noted.

Q: How did the growth turn out when `COc1ccc(C(=O)c2nc3ccccc3n2CC(=O)c2ccc(F)cc2)cc1` was run?
A: 55%

Q: For `NC1=NC(c2cccc(Br)c2)c2sc3ccc(Cl)cc3c2N1` (stereo not given), which growth is on record?
A: 87.4%

Q: For `N#Cc1nc(-c2ccccc2)oc1S(=O)(=O)N1CCN(c2ccccc2)CC1`, which growth is on record?
A: 98.3%

Q: How did the growth turn out when `O=C1NC(=O)/C(=C/c2c(-c3ccccc3)nc3sc(COc4ccccc4)nn23)S1` was run?
A: 98.9%

Q: For `CS(=O)(=O)Nc1ccc(Nc2c3ccccc3nc3cc([N+](=O)[O-])ccc23)cc1`, which growth is on record?
A: -43.3% (active)

Q: How did the growth turn out when `COc1ccccc1CNCCCN1C(=O)c2ccc3c4c(ccc(c24)C1=O)C(=O)N(CCCNCCNCCCN)C3=O` was run?
A: -56.2% (active)

Q: How did the growth turn out when `Cc1cc(Nc2ncc(Cl)c(Nc3ccccc3S(=O)(=O)C(C)C)n2)c(OC(C)C)cc1C1CCNCC1` was run?
A: -78.1% (active)

Q: `CCC(O)(C(c1ccccc1)c1ccccn1)C(c1ccccc1)c1ccccn1` (stereo not given) was tested. Which growth did it give?
A: 114%

Q: How did the growth turn out when `O=[N+]([O-])c1cccc2nsnc12` was run?
A: 93.1%

Q: Which growth does the source give for `COc1cc2nc(Cl)nc(Nc3cccc(C4=Nc5c(N)nc(N)nc5NC(c5ccc(Cl)cc5)C4)c3)c2cc1OC` (stereo not given) here?
A: 27.5%

Q: `N#CC1=CC2CN(Cc3ccccc3)C1C1C(=O)N(c3ccccc3)C(=O)C21` (stereo not given) was tested. Which growth did it give?
A: 93.8%

Q: With `O=C(O)c1cccc(N/C=C/C(=O)c2cc3cc(Br)ccc3oc2=O)c1` as the compound, how does the growth read?
A: 96.1%

Q: How did the growth turn out when `COc1ccc(NC(=O)/C=C/c2ccc(NC(=O)N3CCCC3)cc2)cn1` was run?
A: 116%

Q: Which growth does the source give for `CNCCCOc1c(Br)cc(CCNC(=O)/C(Cc2ccc(OC)c(Br)c2)=N/O)cc1Br` here?
A: 48.5%

Q: `COC(=O)c1c2c(c(C)[n+]([O-])c1C)C(=O)C(NCc1ccc(Br)cc1)=CC2=O` was tested. Which growth did it give?
A: -16.6% (active)

Q: For `COc1ccc(Nc2nc3ccc(NC(=O)NC4CCCCC4)cc3[nH]c2=O)cc1`, which growth is on record?
A: 96%

Q: With `Cc1ccc2nc(NC(=O)CSc3nc(Nc4ccc([N+](=O)[O-])cc4)c(C#N)c(-c4ccccc4)n3)sc2c1` as the compound, how does the growth read?
A: 105%

Q: Which growth does the source give for `COc1ccc(C(=O)Cn2c(C(=O)c3ccccc3)nc3ccccc32)cc1` here?
A: 2.35% (active)

Q: How did the growth turn out when `O=C(Nc1ccc(OS(=O)(=O)c2ccc(F)cc2)cc1)c1ccc(Cl)cc1` was run?
A: 98%

Q: `COc1ccccc1N1CCCCC1` was tested. Which growth did it give?
A: 118%

Q: With `O=C(COc1ccc(/C=C2\C(=O)Nc3ccc(Cl)cc32)cc1)Nc1ccc(Cl)cc1` as the compound, how does the growth read?
A: 87.6%

Q: Which growth does the source give for `C#CCOc1cccc(Nc2ncnc3c2ncn3C2CCN(C(=O)CCl)C2)c1` (stereo not given) here?
A: -65.7% (active)

Q: With `Cc1c2cnccc2c(C)c2c1oc1ccccc12` as the compound, how does the growth read?
A: 82.6%

Q: `Cc1[nH]c2ccccc2c(=O)c1CC=C(Cl)Cl` was tested. Which growth did it give?
A: -43.2% (active)

Q: Which growth does the source give for `O=[N+]([O-])c1ccc(Sc2nc(Cl)nc(NC3CCCC3)n2)cc1` here?
A: -46.5% [100 µM] (active)

Q: For `COc1cc(-c2nc(SC(C)C)n(C(C)C)c(=O)c2C#N)ccc1OCc1ccccc1`, which growth is on record?
A: 66.8%

Q: With `CCCCCCCC/C=C/CCCCCCCC1=NC(C)(C)CN1C(C)(C)CO` as the compound, how does the growth read?
A: -91.5% (active)

Q: `NNC(=O)c1ccc(-n2nc(-c3ccccc3)c3ccccc32)cc1` was tested. Which growth did it give?
A: 38.3%

Q: For `O=S(=O)(NCCCNc1nccc(-c2c(-c3ccc(F)c(O)c3)nc3sccn23)n1)c1ccccc1`, which growth is on record?
A: 82.4%

Q: For `O=c1c2cc(F)ccc2sc2c(NCCN3CCOCC3)nc3ccccc3c12`, which growth is on record?
A: 71.3%

Q: For `O=C(Nc1ccc(-n2cc(-c3ccncc3)c(-c3ccc(Cl)c(O)c3)n2)cc1)Nc1ccc(Cl)c(C(F)(F)F)c1`, which growth is on record?
A: -19.8% (active)

Q: How did the growth turn out when `CCCCCCCCC(=O)Nc1ccc(O)cc1` was run?
A: 100%

Q: `COc1ccc2c(c1)C(=O)c1c-2c(OCCN(C)C)nc2cc(OC)c(OC)cc12` was tested. Which growth did it give?
A: 81.6%

Q: Which growth does the source give for `CN1CCC2(CC1)N=C(SCC(=O)Nc1cnc3ccccc3c1)C(c1ccc(Br)cc1)=N2` here?
A: -43.8% (active)

Q: With `C/C(=N\NC(=O)c1ccncc1)c1ccc(N)cc1` as the compound, how does the growth read?
A: 97.1%

Q: `CN(C)c1ccc(/C=C/c2cc[n+](C)c(/C=C/c3ccc(N(C)C)cc3)c2)cc1` was tested. Which growth did it give?
A: -12.7% (active)

Q: `Cc1[nH]nc(C(N)=O)c1[N+](=O)[O-]` was tested. Which growth did it give?
A: 85.5%

Q: Which growth does the source give for `COc1ccc(/C=c2/c(=O)[nH]c3nc4sc(C)c(C)c4c(=O)n23)cc1` here?
A: 83.1%

Q: How did the growth turn out when `O=C(N/N=C/[C@H](O)[C@H](O)[C@H](O)CO)c1ccc(NC(=O)c2cccnc2)cc1` was run?
A: 113%

Q: How did the growth turn out when `COc1cccc(-c2nc3cc(NC(=O)c4ccc(Cl)c(C#N)c4)ccc3o2)c1` was run?
A: -60.3% (active)
